Experimental data published in PubChem BioAssay (NCI).
This is part of a sample that, as a whole, favours compounds with a hit. Of some 83,000 tested, about 20% had one in any assay.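 For each line, cells grew in 96-well plates with the test compound present at a single concentration for 48 hours.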 A number with no mark means an inactive call. Calls of active or inactive are those of the source. The calls were made as follows: active = growth percent below 10; inactive = the rest.

Legend:
Test in all cases: NCI-60 one-dose screen, 48 h (100 = growth as untreated, 0 = no growth, -100 = all killed)
Settings in all cases: 10 µM unless noted
[1] = test system: NCI-H23 lung
[2] = test system: NCI-H226 lung
[3] = test system: NCI-H322M lung
[4] = test system: HOP-62 NSCLC
[5] = test system: NCI-H460 lung
[6] = test system: HOP-92 NSCLC
[7] = test system: NCI-H522 lung
[8] = test system: A549/ATCC NSCLC
[9] = test system: 786-0 renal
[10] = test system: COLO 205 colon
[11] = test system: DU-145 prostate
[12] = test system: K-562 leukemia
[13] = test system: MALME-3M melanoma
[14] = test system: MDA-MB-231 breast
[15] = test system: SF-268 CNS
[16] = test system: SF-295 CNS
[17] = test system: SF-539 CNS
[18] = test system: UACC-257 melanoma
[19] = test system: M14 melanoma

SMILES	growth [1]	growth [2]	growth [3]	growth [4]	growth [5]	growth [6]	growth [7]	growth [8]	growth [9]	growth [10]	growth [11]	growth [12]	growth [13]	growth [14]	growth [15]	growth [16]	growth [17]	growth [18]	growth [19]
CCOC(=O)c1c(O)cc(-c2ccccc2)cc1-c1sc(N(C)Cc2ccccc2)nc1Cl	98.7%	94%	106%	104%	102%	91.3%	86.4%	98.8%	-97.1% (active)	106%	108%	93.4%	100%	103%	95.8%	99.6%	97%	96.1%	-85% (active)
Cc1c2c(cc[n+]1Cc1ccccc1)c1ccc(OCC3CCCCC3)cc1n2CC1CCCCC1	-76.7% (active)	-89.1% (active)	-83.2% (active)	-95% (active)	-93.4% (active)	-85.6% (active)	-84.5% (active)	-93.1% (active)	-91.3% (active)	-95.2% (active)	-100% (active)	-45.9% (active)	-70.3% (active)	-92% (active)	-98.7% (active)	-92.8% (active)	-85.2% (active)	-92.4% (active)	-84.6% (active)
CC(=O)N1N=C(c2cccc(Nc3ccncc3)c2)CC1c1ccccc1 (centres undefined)	93.3%	95.3%	93.3%	92.5%	95.1%	55.9%	91.7%	85.2%	4.92% (active)	81.5%	99.5%	11.8%	76.7%	83.9%	91%	87.5%	80.9%	92.6%	-76.2% (active)
O=S(=O)(NCCCNc1nccc(-c2c(-c3ccccc3)nc3occn23)n1)c1ccc(Cl)cc1	94.2%	75.3%	99.9%	95.1%	85%	93.8%	77.9%	65.8%	82.5%	69.1%	85.5%	50.6%	91.8%	93.3%	80%	93.3%	110%	105%	71%
COc1ccc(-c2nc3sccn3c2/C=C/C(=O)c2cc(OC)c(OC)c(OC)c2)cc1	59.9%	87.4%	69.4%	79.1%	47%	-1.77% (active)	5.02% (active)	60.4%	78.3%	79.2%	75.7%	44.2%	53.3%	52.8%	67.4%	54.6%	53%	69.1%	63.6%
COc1ccc(-c2nn(Cc3ccccc3)c3c2-c2oncc2CC3)cc1OC	105%	131%	112%	120%	95.6%	49.4%	98.9%	96.8%	97.8%	136%	97.4%	90.5%	138%	77.8%	104%	96.5%	93.3%	89.9%	127%
Cc1c2c(cc[n+]1Cc1ccc(F)cc1)c1ccc(OCc3cccc(F)c3)cc1n2Cc1cccc(F)c1	-58.1% (active)	-66.9% (active)	-72.1% (active)	-91.2% (active)	-78% (active)	-73.9% (active)	-80.1% (active)	25.1%	-85.8% (active)	-91.1% (active)	-90.8% (active)	-15.8% (active)	-79.6% (active)	-87.7% (active)	-94.2% (active)	-68.5% (active)	-65.4% (active)	-86% (active)	-82.1% (active)
O=C(Nc1ccc(F)cc1)c1c(NC(=O)C(F)(F)F)sc2c1CCCCC2	-5.63% (active)	-6.78% (active)	11%	-23.5% (active)	2.16% (active)	-28.5% (active)	2.42% (active)	5.88% (active)	-10.4% (active)	-18.6% (active)	16.9%	6.57% (active)	-21.1% (active)	-20.4% (active)	4.27% (active)	-42.4% (active)	-0.67% (active)	-23.9% (active)	-3.37% (active)
Cc1c(C2=CCCCC2)c2ccccn2c1C(=O)c1cccc(S(=O)(=O)N2CCOCC2)c1	75.6%	93.2%	80.7%	70%	92.7%	53.9%	68.1%	69.4%	51%	102%	98.3%	57.4%	73.5%	92%	75%	34.6%	97.2%	86.8%	61.9%
COc1ccc(C2CC(c3cccc(Nc4ccncc4)c3)=NN2c2ccccc2)cc1 (centres undefined)	82.8%	94.7%	68.2%	43.9%	-40.8% (active)	47.6%	39.9%	39.9%	-4.64% (active)	-55% (active)	42.2%	1.17% (active)	-70% (active)	62.5%	72.2%	64%	59.7%	-35.6% (active)	-46% (active)
Nc1ncc(C#Cc2cncc(NC(=O)c3cccc(C(F)(F)F)c3)c2)c2cccnc12	30.4%	39.2%	81%	52.8%	12.3%	65.6%	67.2%	31.8%	63.9%	47%	43.7%	7.45% (active)	-6.22% (active)	36%	58.4%	61.2%	43.8%	71.7%	18.2%
C=C(C)[C@H]1CC/C(C)=C/CC[C@]2(C)O[C@H]2CC/C(COC(=O)[C@@H](OC(C)=O)[C@H](NC(=O)c2ccccc2)c2ccccc2)=C\[C@@H]1O	98.5%	95%	104%	97.6%	89%	59.4%	59.5%	87.3%	85.1%	113%	102%	129%	100%	88.5%	90.2%	88.8%	87.2%	83.1%	90.6%
CC(C)(O)C1CCCN1C(=O)c1ccccc1I (centres undefined)	94.6%	89.4%	101%	95.4%	85.8%	58.6%	83.9%	92.1%	87.7%	105%	111%	83.5%	109%	84%	91.5%	84.4%	105%	104%	95.1%
Cc1ccc2nc3c(cc2c1)CSc1nnc(-c2ccc[nH]c2=S)n1N3	98.6%	91.5%	99.9%	95.8%	99.2%	102%	83.7%	99.7%	98.7%	110%	113%	93%	97.7%	93.4%	89.5%	108%	97.3%	103%	93%
O=C1NC(=S)NC(=O)C1=Cc1cn(Cc2ccccn2)c2ccccc12	77.9%	86.7%	95.5%	53.6%	10.7%	66.9%	76.6%	66.2%	43.9%	58.4%	76.8%	26.4%	85.1%	53.3%	59.6%	73.6%	60.7%	87.8%	-61.2% (active)
CN1CCN(c2cnc(C(=O)Nc3cc(F)cc4cccnc34)cn2)CC1	39.6%	90.1%	83.9%	98.6%	103%	79.1%	22%	92.4%	56%	21.2%	72.3%	16.9%	42.2%	33.4%	93.7%	94.3%	71.8%	44.8%	51.4%
